In PubChem BioAssay (NCATS):
Records with an inconclusive call do not appear. Calls of active or inactive are those of the source. Calls come from the whole dose curve; as a rule, active = well fitted inhibition curve with a large enough effect; inconclusive = small, poorly fitted or top-dose-only effect; inactive = flat fitted curve, though single readings scatter.

biological target: DNA repair nuclease/redox regulator APEX1 (Homo sapiens) (UniProt P27695); experiment: qHTS Validation Assay for Inhibitors of the Human Apurinic/apyrimidinic Endonuclease 1 (APE1) (AID 1705;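 for activity change, negative = inhibition: TAMRA fluorescence gain over two minutes as APE1 cuts a quenched THF abasic duplex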); settings: purified APE1 endonuclease activity, fluorescence, titration; series mostly up to 57.1 µM; activity change, negative = inhibition: at the top concentration
Sequence (P27695 whole entry, looked up): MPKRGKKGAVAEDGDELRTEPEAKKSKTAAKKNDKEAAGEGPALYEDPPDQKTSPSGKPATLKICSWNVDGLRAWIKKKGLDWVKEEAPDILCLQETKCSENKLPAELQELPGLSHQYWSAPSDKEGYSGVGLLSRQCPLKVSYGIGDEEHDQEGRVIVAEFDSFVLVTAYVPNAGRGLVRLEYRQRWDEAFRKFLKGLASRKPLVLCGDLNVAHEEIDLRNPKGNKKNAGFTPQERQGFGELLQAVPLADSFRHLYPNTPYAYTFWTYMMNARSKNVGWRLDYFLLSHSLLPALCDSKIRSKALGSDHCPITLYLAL
From the text: Assay Provider: David M. Wilson, III, National Institute on Aging, NIH
Screening Center PI: Austin, C.P.
Screening Center: NIH Chemical Genomics Center [NCGC]
The apurinic/apyrimidinic endonuclease APE1 is the primary mammalian enzyme responsible for the removal of abasic (or AP) sites in DNA and functions centrally in the base excision DNA repair (BER) pathway. […] Thus, targeting APE1 could improve the efficacy of current treatment paradigms by promoting selective sensitization or protection of diseased and normal cells, respectively.
Inhibition of APE1 activity was screened by utilizing double-stranded short substrate containing tetrahydrofuran (THF) abasic site labeled with rhodamine-type fluorophore (TAMRA) at the 5'-end and with non-fluorescent Black Hole Quencher-2 (BHQ-2) at the opposing 3'-end. An increase in the fluorescence intensity due to incision of the abasic site by APE1 was used to measure the enzyme activity.
1. Substrate: 50 nM final concentration of TAMRA/BHQ-2 substrate dispensed throughout the plate.
2. Enzyme: […] nM APE1 final concentration in columns 1, 2, 5-48. Column 1 is neutral (100% activity)
3. Control: Pintool transfer of control inhibitor NSC-13755 to column 2 of all assay plates. Two-fold, 16 pt dilution in duplicate to produce final concentrations in the […] uM - […] nM range.
3. Buffer columns in columns 3 and 4 were used as negative control (no enzyme).
Three uL of enzyme were dispensed to 1536-well Greiner black solid bottom plates. Compounds (23 nL) were transferred via Kalypsys pintool. The plates were incubated for 15 min at room temperature, and then 1 uL of substrate solution was added to start the reaction. The plates were immediately transferred into ViewLux High-throughput CCD imager (Perkin-Elmer) in order to measure the reaction progress in kinetic mode (three reads every 60 seconds) using 525 nm excitation and 598 nm emission fluorescence protocol. The fluorescence intensity difference between the third and the first time points was used to compute reaction progress.
% is set by controls: 0 for no effect and ±100 for the full control effect; potency is the fitted concentration of half-maximal effect.

SMILES	activity change, negative = inhibition	Potency
COc1ccc(CNC(=O)/C=C/c2ccc3[nH]cc(CCN(C)C)c3c2)cc1	-6.01% (inactive)	–
C#CCN[C@H](C)Cc1ccccc1	-5.16% (inactive)	–
O=[N+]([O-])c1cc(O)c(O)c([N+](=O)[O-])c1	4.81% (inactive)	–
NCCc1c[nH]c2ccc(C(N)=O)cc12	-8.82% (inactive)	–
CC(=O)NBr	-12.3% (inactive)	–
N#CC(C#N)=Cc1cc(O)c(O)c(O)c1	-3.98% (inactive)	–
NC(=O)c1ccc(OCC(O)CN2CC=C(c3ccc(F)cc3)CC2)cc1 (stereo not given)	7.74% (inactive)	–
CC(C)CC(NP(=O)(O)O[C@@H]1O[C@@H](C)[C@H](O)[C@@H](O)[C@H]1O)C(=O)NC(Cc1c[nH]c2ccccc12)C(=O)O (stereo not given in full)	1.76% (inactive)	–
CN1CC[C@@]2(C)c3cc(O)ccc3N(C)C12 (stereo not given in full)	-2.5% (inactive)	–
NC(N)=Nc1ccc2[nH]c3c(c2c1)C[C@@]1(O)[C@H]2Cc4ccc(O)c5c4[C@@]1(CCN2CC1CC1)[C@H]3O5	-3.94% (inactive)	–
CCN(CCCl)Cc1ccccc1Br	8.78% (inactive)	–
CCCn1c(=O)c2[nH]c(C3CCCC3)nc2n(CCCOC(=O)c2ccc(S(=O)(=O)F)cc2)c1=O	-1.36% (inactive)	–
Clc1ccc(N2CC3CCC(C2)N3)nn1	10.2% (inactive)	–
c1ccc2cc(CC3=NCCN3)ccc2c1	1.87% (inactive)	–
C[N+](C)(C)CC#CCOC(=O)Nc1cccc(Cl)c1	0.359% (inactive)	–
CN1CCC(c2c[nH]c3ccc(O)cc23)CC1	1.18% (inactive)	–
CNc1ccc2oc(C[C@H]3O[C@@]4(CC[C@H]3C)O[C@H]([C@H](C)C(=O)c3ccc[nH]3)[C@H](C)C[C@H]4C)nc2c1C(=O)O	-2.7% (inactive)	–
CC(=O)c1c(O)c(C)c(O)c(Cc2c(O)c3c(c(C(=O)/C=C/c4ccccc4)c2O)OC(C)(C)C=C3)c1O	-6.1% (inactive)	–
COc1ccc2[nH]c3c(c2c1)CCNC3	-0.916% (inactive)	–
NNC(N)=O	18.6% (inactive)	–

SMILES	activity change, negative = inhibition	Potency
NC(Cc1cc(O)c(O)cc1O)C(=O)O (stereo not given)	–	112 nM (active)
C[Se]C[C@H](N)C(=O)O	2.09% (inactive)	–
NCC(CP(=O)(O)O)c1ccc(Cl)cc1 (stereo not given)	1.38% (inactive)	–
CN(N=O)c1ccc(O)c(O)c1	–	501 nM (active)
Oc1ccc2c3c1O[C@H]1c4oc5ccccc5c4C[C@@]4(O)C(C2)N(CC2CC2)CCC314 (stereo not given in full)	-12.1% (inactive)	–
C[N+]1(C)CCOC(O)(c2ccc(-c3ccc(C4(O)C[N+](C)(C)CCO4)cc3)cc2)C1 (stereo not given)	-5.9% (inactive)	–
C[N+]1(C)CCC(OC(=O)C(c2ccccc2)c2ccccc2)CC1	-0.807% (inactive)	–
CCCN(CCC)CCc1ccc(O)c(O)c1	5.54% (inactive)	–
COc1ccc2c(c1)C13CCCCC1C(C2)N(C)CC3 (stereo not given)	-1.15% (inactive)	–
COc1ccc2c(c1)[C@@]13CCCC[C@H]1[C@@H](C2)NCC3	3.12% (inactive)	–
CC(C)(C)c1cc(C=C(C#N)C#N)cc(C(C)(C)C)c1O	-13.4% (inactive)	–
Cc1o[nH]c(=O)c1CC(N)C(=O)O (stereo not given)	-1.59% (inactive)	–
CN1C2CCC1CC(OC(c1ccccc1)c1ccccc1N)C2 (stereo not given)	2.29% (inactive)	–
N[C@@H](CCl)C(=O)O	0.513% (inactive)	–
NC(N)=NOCC[C@H](N)C(=O)O	2.04% (inactive)	–
CP(=O)(O)C1=CCNCC1	-0.162% (inactive)	–
COc1ccc2c(c1)/C(=C/c1cnc[nH]1)C(=O)N2	-13% (inactive)	–
CC1OC1P(=O)(O)O (stereo not given)	-2.73% (inactive)	–
CC(Cc1ccc(OCC(=O)O)cc1)NCC(O)c1cccc(Cl)c1 (stereo not given)	-9.61% (inactive)	–
C=CCN1C[C@@H](C)N([C@H](c2ccc(C(=O)N(CC)CC)cc2)c2cccc(OC)c2)C[C@@H]1C	2.26% (inactive)	–
